PubChem BioAssay (EPA / NIEHS)
More than one record can exist for a structure, and the calls need not agree. The source made the active and inactive calls. The calls were made as follows: active = hit-call score of the fitted dose curve at least 0.9, where 1 is the maximum; inactive = score below 0.9.

Experiment: ATG_GLI_CIS: Attagene CIS-FACTORIAL HepG2 Assay for human Zinc Finger Protein GLI1 (AID 2282945)
Conditions: HepG2, Attagene cis-factorial reporter mRNA, GLI element; actives raise or lower the signal
Experimental: ATG_CIS is a cell-based, multiplexed-readout assay that uses HepG2, a human liver cell line, with measurements taken at 24 hours after chemical dosing in a 24-well plate.ATG_GLI_CIS is one of 52 assay component(s) measured or calculated from the ATG_CIS assay. It is designed to make measurements of mRNA induction, a form of inducible reporter, as detected with fluorescence intensity signals by Reverse transcription polymerase chain reaction (RT-PCR) and Capillary electrophoresis technology.Data from the assay component ATG_GLI_CIS was analyzed into 1 assay endpoint. This assay endpoint, ATG_GLI_CIS, was analyzed with bidirectional fitting relative to DMSO as the negative control and baseline of activity. Using a type of inducible reporter, measures of mRNA for gain or loss-of-signal activity can be used to understand the reporter gene at the transcription factor-level as they relate to the gene GLI1. Furthermore, this assay endpoint can be referred to as a primary readout, because this assay has produced multiple assay endpoints where this one serves a reporter gene function. To generalize the intended target to other relatable targets, this assay endpoint is annotated to the dna binding intended target family, where the subfamily is zinc finger.
Human liver HepG2 cells are transiently transfected with multiple reporter transcription units (MRTUs) in 6-well plates using FuGene 6 reagent (Roche; 3 ml FuGene/1 mg DNA). The MRTU constructs are regulated by a cis-regulating element (promoter). […] A major difference between the CIS and TRANS system is that in CIS activities of endogenous TFs are measured, whereas the TRANS assay evaluates changes in activities of exogenous, chimeric NR-Gal4 proteins. […] At the end of 24 hour incubation, total RNA was isolated using TriZol reagent (Invitrogen). The isolated RNA is then reverse-transcribed using oligo(dT) primer and Mo-MLV reverse transcriptase (Invitrogen) with DNAse I (Ambion) treatment for 30 min. The one-tenth of the produced cDNA was amplified by PCR using Taq DNA polymerase (Invitrogen) and two reporter sequence-specific primers. The PCR products were fluorescently labeled by primer extension with 6-arboxyfluorescein (6-FAM) 5'-labeled reporter sequence-specific primer (2 min at 95 C, 20 s at 68 C and 10 min at 72 C) and these products were digested with 5U of HpaI (New England Biolabs) for 2h at 37 C. The fragments were purified using Qiaquick PCR columns (Qiagen), analyzed on an ABI 3130xL genetic analyzer (Applied Biosystems) with peak positions identified by using a set of X-rhodamine (ROX)-labeled MapMarker1000 molecular weight standards (BioVentures). The raw capillary electrophoresis data was processed using Attagraph software (Attagene).

**Q.** Which outcome does the source give for `CCOC(=O)C(C)Oc1ccc(Oc2cnc3cc(Cl)ccc3n2)cc1` (stereo not given) here?
**A.** inactive

**Q.** For `CC(C)CCCCCCc1ccc(O)cc1`, which outcome is on record?
**A.** inactive

**Q.** With `C#C[C@]1(O)CC[C@H]2[C@@H]3CCC4=CC(=O)CC[C@@H]4[C@H]3CC[C@@]21CC` as the compound, how does the outcome read?
**A.** inactive

**Q.** Which outcome does the source give for `Cc1nn(C)c(Oc2ccccc2)c1C=NOCc1ccc(C(=O)OC(C)(C)C)cc1` here?
**A.** inactive

**Q.** For `COC(=O)c1c(Cl)nn(C)c1S(=O)(=O)NC(=O)Nc1nc(OC)cc(OC)n1`, which outcome is on record?
**A.** inactive

**Q.** For `OB(O)O`, which outcome is on record?
**A.** inactive

**Q.** Which outcome does the source give for `COC(=O)c1ccccc1C(=O)O` here?
**A.** inactive

**Q.** For `CCCN(CCC)c1c([N+](=O)[O-])cc(C(F)(F)F)c(N)c1[N+](=O)[O-]`, which outcome is on record?
**A.** inactive

**Q.** With `COCCO` as the compound, how does the outcome read?
**A.** inactive

**Q.** For `CCN(Cc1c(F)cccc1Cl)c1c([N+](=O)[O-])cc(C(F)(F)F)cc1[N+](=O)[O-]`, which outcome is on record?
**A.** inactive

**Q.** For `O=C(O)c1ccccc1`, which outcome is on record?
**A.** inactive

**Q.** For `CCCCC(CC)CN1C(=O)C2C3C=CC(C3)C2C1=O` (stereo not given), which outcome is on record?
**A.** inactive

**Q.** For `c1ccc(Nc2ccccc2)cc1`, which outcome is on record?
**A.** inactive

**Q.** Which outcome does the source give for `CCOC(=O)[C@H](C)Oc1ccc(Oc2nc3ccc(Cl)cc3o2)cc1` here?
**A.** inactive

**Q.** With `COc1c(Cl)ccc(Cl)c1C(=O)O` as the compound, how does the outcome read?
**A.** inactive

**Q.** With `C[C@]12CC[C@@H]3c4ccc(O)cc4C[C@@H](CCCCCCCCCS(=O)CCCC(F)(F)C(F)(F)F)[C@H]3[C@@H]1CC[C@@H]2O` (stereo not given in full) as the compound, how does the outcome read?
**A.** inactive

**Q.** For `CC(=O)[C@H]1CC[C@H]2[C@@H]3CCC4=CC(=O)CC[C@]4(C)[C@H]3CC[C@]12C`, which outcome is on record?
**A.** inactive

**Q.** For `CCC(O)=C1C(=O)CC(C(=O)O)CC1=O` (stereo not given), which outcome is on record?
**A.** inactive

**Q.** With `c1ccc2[nH]c(-c3cscn3)nc2c1` as the compound, how does the outcome read?
**A.** inactive

**Q.** For `CC(C)(c1ccc(O)cc1)c1ccc(O)cc1`, which outcome is on record?
**A.** inactive

**Q.** And the AC50?
**A.** 58.5 µM (active)

**Q.** Which outcome does the source give for `CC(=O)S[C@@H]1CC2=CC(=O)CC[C@]2(C)[C@H]2CC[C@@]3(C)[C@@H](CC[C@@]34CCC(=O)O4)[C@H]12` here?
**A.** inactive

**Q.** For `N[C@@H](Cc1cc(I)c(Oc2ccc(O)c(I)c2)c(I)c1)C(=O)O`, which outcome is on record?
**A.** inactive

**Q.** Which outcome does the source give for `CCCCC(CC)COC(=O)c1ccccc1C(=O)O` (stereo not given) here?
**A.** inactive

**Q.** With `S=C(S)NCCNC(=S)S.[Mn+2].[S-]C([S-])=NCCN=C([S-])[S-].[Zn+2]` as the compound, how does the outcome read?
**A.** inactive

**Q.** With `CC1(C)C(C=C(Cl)Cl)C1C(=O)OCc1cccc(Oc2ccccc2)c1` (stereo not given) as the compound, how does the outcome read?
**A.** inactive

**Q.** Which outcome does the source give for `CCN(CC)C(=O)c1cccc(C)c1` here?
**A.** inactive

**Q.** With `O=C(O)C1(C(=O)Nc2ccc(Cl)cc2Cl)CC1` as the compound, how does the outcome read?
**A.** inactive

**Q.** With `CC(C)(C)[C@@H](O)[C@@H](Cc1ccc(Cl)cc1)n1cncn1` as the compound, how does the outcome read?
**A.** inactive

**Q.** For `C#CCOC(=O)[C@@H](C)Oc1ccc(Oc2ncc(Cl)cc2F)cc1`, which outcome is on record?
**A.** inactive

**Q.** With `COC(=O)c1ccc(CNS(C)(=O)=O)cc1S(=O)(=O)NC(=O)Nc1nc(OC)cc(OC)n1` as the compound, how does the outcome read?
**A.** inactive

**Q.** With `CCOC(=O)COc1cc(-n2ncc(C(F)(F)F)c(C)c2=O)c(F)cc1Cl` as the compound, how does the outcome read?
**A.** inactive

**Q.** For `CCNc1nc(N)nc(Cl)n1`, which outcome is on record?
**A.** inactive

**Q.** Which outcome does the source give for `CCCOC(=O)NCCCN(C)C` here?
**A.** inactive

**Q.** For `CCCOC(=O)c1ccc(C(=O)OCCC)nc1`, which outcome is on record?
**A.** inactive

**Q.** With `CCCCOC(=O)[C@@H](C)Oc1ccc(Oc2ccc(C(F)(F)F)cn2)cc1` as the compound, how does the outcome read?
**A.** inactive

**Q.** With `COc1nc(C)nc(NC(=O)NS(=O)(=O)c2ccccc2OCCCl)n1` as the compound, how does the outcome read?
**A.** inactive

**Q.** With `C[C@]12C[C@H](O)[C@H]3[C@@H](CCC4=CC(=O)CC[C@@]43C)[C@@H]1CC[C@@H]2C(=O)CO` as the compound, how does the outcome read?
**A.** inactive

**Q.** Which outcome does the source give for `CCOC(=O)c1ccc(O)cc1` here?
**A.** inactive

**Q.** With `Oc1ccc(C(c2ccc(O)cc2)C(Cl)(Cl)Cl)cc1` as the compound, how does the outcome read?
**A.** inactive
